# Experimental data from PubChem BioAssay (NCATS).
# Inconclusive results are not listed. Unmarked numbers belong to inactive results. Active and inactive are the calls of the source. Calls come from the whole dose curve; as a rule, active = well fitted curve in the direction sought with a large enough effect; inconclusive = small, poorly fitted or top-dose-only effect, or another doubt; inactive = no such curve, though single readings can be large; an effect the other way counts as inactive or inconclusive.
# Columns and labels:
# [1] = qHTS of pediatric cancer cell lines to identify multiple opportunities for drug repurposing: Primary screen for SJ-GBM2 cells (AID 1347091);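 for activity change, negative = cytotoxic: plate controls were DMSO neutral control for no effect and bortezomib for full effect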
# In short: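 Cell viability, CellTiter-Glo luminescence; 500-1,000 cells/well, 8- or 11-point titration, 48 h compound exposure at 37 degrees C, 5% CO2. Controls: DMSO neutral, bortezomib 2.3 µM final as positive.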
# [2] = qHTS of pediatric cancer cell lines to identify multiple opportunities for drug repurposing: Primary screen for A673 cells (AID 1347092); note: nearly all actives have a fitted effect of over 45% in size; for activity change, negative = cytotoxic: % is set by controls: 0 for no effect and ±100 for the full control effect
# In short: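 Luminescence from CellTiter-Glo, taken after 15 min at room temperature, served as the proxy for metabolically active cells following 48 h treatment. Both potency and efficacy were taken from curves fitted to the titration data.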
# [3] = qHTS of pediatric cancer cell lines to identify multiple opportunities for drug repurposing: Primary screen for SK-N-MC cells (AID 1347093);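 for activity change, negative = cytotoxic: series mostly up to about 46 µM; plate controls were DMSO neutral control for no effect and bortezomib for full effect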
# In short: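 Metabolically active cells were quantified by ATP-dependent luminescence (CellTiter-Glo, 15 min at room temperature) following 48 h treatment. Cells had been plated at 500-1,000 per well and settled for 5 h beforehand.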
# [4] = qHTS of pediatric cancer cell lines to identify multiple opportunities for drug repurposing: Primary screen for BT-37 cells (AID 1347094);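 for activity change, negative = cytotoxic: series mostly up to about 57 µM; plate controls were DMSO for no effect and bortezomib for full effect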
# In short: (§1)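 Cells plated at 500-1,000/well in growth medium, compounds added after 5 h. MIPE tested at 11 points (from 0.78 nM), NPC at 8 points (from 0.59 nM). CellTiter-Glo luminescence after 48 h; concentration-response curves from primary screen.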
# [5] = qHTS of pediatric cancer cell lines to identify multiple opportunities for drug repurposing: Primary screen for NB-EBc1 cells (AID 1347095);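 for activity change, negative = cytotoxic: plate controls were DMSO neutral control for no effect and bortezomib for full effect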
# In short: as §1
# [6] = qHTS of pediatric cancer cell lines to identify multiple opportunities for drug repurposing: Primary screen for SK-N-SH cells (AID 1347098); note: nearly all actives have a fitted effect of over 65% in size; for activity change, negative = cytotoxic: % is set by controls: 0 for no effect and ±100 for the full control effect
# In short: (§2)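 Cells (500-1,000/well) rested 5 h, then received compounds for 48 h; metabolically active cells were measured by CellTiter-Glo luminescence. Final concentrations spanned up to 46 µM (MIPE, 11-point) or 0.59 nM-46 µM (NPC, 8-point) in primary screens, 11-point in follow-ups.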
# [7] = qHTS of pediatric cancer cell lines to identify multiple opportunities for drug repurposing: Primary screen for LAN-5 cells (AID 1347100);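 for activity change, negative = cytotoxic: plate controls were DMSO neutral control for no effect and bortezomib positive control for full effect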
# In short: as §2
# [8] = qHTS of pediatric cancer cell lines to identify multiple opportunities for drug repurposing: Primary screen for U-2 OS cells (AID 1347096); note: nearly all actives have a fitted effect of over 50% in size;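 for activity change, negative = cytotoxic: plate controls were DMSO wells for no effect and bortezomib positive control wells for full effect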
# In short: as §2
# [9] = qHTS of pediatric cancer cell lines to identify multiple opportunities for drug repurposing: Primary screen for Saos-2 cells (AID 1347097); note: nearly all actives have a fitted effect of over 40% in size; for activity change, negative = cytotoxic: % is set by controls: 0 for no effect and ±100 for the full control effect
# In short: as §1
# [10] = qHTS of pediatric cancer cell lines to identify multiple opportunities for drug repurposing: Primary screen for NB1643 cells (AID 1347099); note: nearly all actives have a fitted effect of over 50% in size;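 for activity change, negative = cytotoxic: plate controls were DMSO neutral control for no effect and bortezomib positive control for full effect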
# In short: as §1
# Potency is the fitted concentration of half-maximal effect.
compound,measurement,setting,value
CCOC(=O)N1CCN([N+]([O-])=NOc2ccc([N+](=O)[O-])cc2[N+](=O)[O-])CC1,Potency,[1],8330 nM (active)
same,Potency,[2],9350 nM (active)
same,Potency,[3],8330 nM (active)
same,Potency,[4],15300 nM (active)
same,Potency,[5],5260 nM (active)
same,Potency,[6],27100 nM (active)
same,Potency,[7],11800 nM (active)
O=c1ccn([C@@H]2O[C@H](CO)[C@H](O)[C@@H]2F)c(=O)[nH]1,Potency,[1],inactive
same,Potency,[2],23500 nM (active)
same,Potency,[3],8330 nM (active)
same,Potency,[4],inactive
same,Potency,[8],inactive
same,Potency,[9],inactive
same,Potency,[6],9610 nM (active)
same,Potency,[10],inactive
same,Potency,[7],inactive
Cc1cc(Nc2ncc3c(n2)N(C)C(=O)N(c2cc(NC(=O)c4cccc(C(F)(F)F)c4)ccc2C)C3)n(C)n1,Potency,[1],296 nM (active)
same,Potency,[2],372 nM (active)
same,Potency,[3],209 nM (active)
same,Potency,[5],743 nM (active)
same,Potency,[8],935 nM (active)
same,Potency,[9],372 nM (active)
same,Potency,[6],607 nM (active)
same,Potency,[7],935 nM (active)
CCNC(=O)c1cc2c(-c3cc(OCCN4CCCC4)c(Cl)cc3Cl)nc(N)nc2s1,Potency,[1],2090 nM (active)
same,Potency,[2],1180 nM (active)
same,Potency,[3],2640 nM (active)
same,Potency,[5],935 nM (active)
same,Potency,[8],inactive
same,Potency,[9],3720 nM (active)
same,Potency,[6],3040 nM (active)
same,Potency,[10],2640 nM (active)
same,Potency,[7],1480 nM (active)
CC[C@]12C=CCN3CC[C@@]4(c5cc([C@@]6(C(=O)OC)C[C@H]7C[C@@H](C(C)(F)F)CN(Cc8c6[nH]c6ccccc86)C7)c(OC)cc5N(C)[C@H]4[C@@](O)(C(=O)OC)[C@H]1OC(C)=O)[C@@H]32,Potency,[1],1 nM (active)
same,Potency,[2],4.7 nM (active)
same,Potency,[3],3 nM (active)
same,Potency,[4],27.3 nM (active)
same,Potency,[9],8.3 nM (active)
same,Potency,[10],132 nM (active)
same,Potency,[7],5.3 nM (active)
C[C@@H]1C(=O)O[C@H]2CC34[C@H]5C[C@@H](C(C)(C)C)C36[C@H](OC(=O)[C@@H]6O)O[C@@]4(C(=O)O5)[C@]21O (stereo partly specified),Potency,[1],inactive
same,Potency,[2],inactive
same,Potency,[3],inactive
same,Potency,[5],inactive
same,Potency,[8],inactive
same,Potency,[7],13200 nM (active)
COc1cc(C(C)C)c(Oc2cnc(NC(CO)CO)nc2N)cc1I,Potency,[1],inactive
same,Potency,[2],372 nM (active)
same,Potency,[3],1050 nM (active)
same,Potency,[4],inactive
same,Potency,[6],1080 nM (active)
same,Potency,[10],2960 nM (active)
same,Potency,[7],inactive
Cc1ncc(-c2ccnc(Nc3ccc(S(C)(=O)=O)cc3)n2)n1C(C)C,Potency,[1],1320 nM (active)
same,Potency,[2],935 nM (active)
same,Potency,[3],2350 nM (active)
same,Potency,[4],6110 nM (active)
same,Potency,[5],2350 nM (active)
same,Potency,[10],2350 nM (active)
Cn1c(Nc2ccc(C(F)(F)F)cc2)nc2cc(Oc3ccnc(-c4ncc(C(F)(F)F)[nH]4)c3)ccc21,Potency,[1],662 nM (active)
same,Potency,[2],2350 nM (active)
same,Potency,[3],187 nM (active)
same,Potency,[4],2430 nM (active)
same,Potency,[8],14800 nM (active)
same,Potency,[9],2960 nM (active)
same,Potency,[6],7640 nM (active)
same,Potency,[7],10500 nM (active)
Cn1cnc2c(F)c(Nc3ccc(Br)cc3F)c(C(=O)NOCCO)cc21,Potency,[1],inactive
same,Potency,[2],inactive
same,Potency,[3],inactive
same,Potency,[4],inactive
same,Potency,[9],inactive
COc1cccc2c1C(=O)c1c(O)c3c(c(O)c1C2=O)C[C@@](O)(C(C)=O)C[C@H]3O[C@H]1C[C@H](N)[C@H](O)[C@H](C)O1,Potency,[1],66.2 nM (active)
same,Potency,[2],46.9 nM (active)
same,Potency,[3],46.9 nM (active)
same,Potency,[4],27.3 nM (active)
same,Potency,[8],118 nM (active)
same,Potency,[9],264 nM (active)
same,Potency,[6],121 nM (active)
COc1cc2c(cc1OC)[C@@H]1C(=O)c3ccc4c(c3O[C@@H]1CO2)C=CC(C)(C)O4,Potency,[1],18700 nM (active)
same,Potency,[2],74.3 nM (active)
same,Potency,[3],148 nM (active)
same,Potency,[5],10500 nM (active)
same,Potency,[8],inactive
same,Potency,[9],13200 nM (active)
same,Potency,[10],3320 nM (active)
same,Potency,[7],18700 nM (active)
CCN1CCN(C(=O)N[C@H](C(=O)N[C@@H]2C(=O)N3C(C(=O)O)=C(CSc4nnnn4C)CS[C@@H]23)c2ccc(O)cc2)C(=O)C1=O,"activity change, negative = cytotoxic",[1],24.4% [at 9.22 µM]
same,"activity change, negative = cytotoxic",[2],6.36% [at 9.22 µM]
same,"activity change, negative = cytotoxic",[3],-14.8% [at 9.22 µM]
same,"activity change, negative = cytotoxic",[4],17.1% [at 11.5 µM]
same,"activity change, negative = cytotoxic",[8],20.8% [at 9.22 µM]
same,"activity change, negative = cytotoxic",[9],18.2% [at 9.22 µM]
same,"activity change, negative = cytotoxic",[10],17.1% [at 9.22 µM]
same,"activity change, negative = cytotoxic",[7],-3.47% [at 9.22 µM]
NC1=N[C@H]2[C@H](CS[C@H]2CCCCC(=O)O)N1,Potency,[1],inactive
same,Potency,[2],inactive
same,Potency,[3],inactive
same,Potency,[4],inactive
same,Potency,[8],inactive
same,Potency,[9],inactive
same,Potency,[6],inactive
same,Potency,[10],inactive
same,Potency,[7],inactive
CC(=O)N1CCN(c2ccc(OCc3nn(C)c(C)c3-c3cccc4c(CCCOc5cccc6ccccc56)c(C(=O)O)n(Cc5cccnc5)c34)cc2)CC1,Potency,[1],1050 nM (active)
same,Potency,[2],74.3 nM (active)
same,Potency,[3],23.5 nM (active)
same,Potency,[4],485 nM (active)
same,Potency,[8],3720 nM (active)
same,Potency,[6],3830 nM (active)
same,Potency,[10],209 nM (active)
same,Potency,[7],148 nM (active)
C=C1C[C@@]2(O)O[C@@]3(C[C@H]2C(C)C)[C@H](C)CC[C@H]13,Potency,[1],inactive
same,Potency,[2],inactive
same,Potency,[3],inactive
same,Potency,[4],inactive
same,Potency,[8],inactive
same,Potency,[9],inactive
same,Potency,[6],inactive
same,Potency,[10],inactive
same,Potency,[7],inactive
